CR mimetic SO: reduction of superoxide in aged yeast, primary screen, HTS. S. cerevisiae aged cells, superoxide DHE fluorescence; stronger effect = lower value. superoxide response (% of plate mean), % at 10 µM. AID 2690, 2010. actives 0.18% (n = 330,000);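 active = superoxide response under a set limit, about three screen SD below normal, cut at about 65% in these data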;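 note: yeast aged for seven days with compound at 30 °C before DHE staining; 100% = average MFI of all compound-treated wells on the plate with controls excluded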
APOBEC3A inh: APOBEC3A ssDNA deaminase inhibitors, primary screen, selectivity assay for APOBEC3G inhibitor project, biochemical, FAM/TAMRA oligo cleavage fluorescence; DNA dC->dU-editing enzyme APOBEC-3A (Homo sapiens), P31941; recombinant A3A, FAM/TAMRA ssDNA deamination fluorescence; inhibition, % at 20 µM; actives 0.41% (n = 330,000); AID 493011, 2011;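 active = at least 40% inhibition at 20 µM here, with at most 30% in a related deaminase screen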;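 note: plate controls were A3A with DMSO for no effect and wells lacking A3A enzyme for full effect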
Target sequence (P31941 whole entry, looked up): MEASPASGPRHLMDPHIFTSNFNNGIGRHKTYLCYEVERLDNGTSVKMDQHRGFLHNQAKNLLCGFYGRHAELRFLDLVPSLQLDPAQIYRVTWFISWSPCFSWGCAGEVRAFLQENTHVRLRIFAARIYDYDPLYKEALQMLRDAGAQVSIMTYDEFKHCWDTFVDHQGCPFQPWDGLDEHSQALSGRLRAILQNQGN
APOBEC3G inh: APOBEC3G DNA deaminase inhibitors, primary screen, biochemical, fluorescence, single-stranded DNA substrate, uHTS | recombinant A3G, ssDNA deamination FAM/TAMRA fluorescence | DNA dC->dU-editing enzyme APOBEC-3G (Homo sapiens), Q9HC16 | inhibition, % at 20 µM | actives 0.28% (n = 330,000);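 active = inhibition of at least 40% at 20 µM, with no more than 30% in the related APOBEC3A deaminase screen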;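 note: plate controls were DMSO wells with A3G for no effect and wells lacking A3G enzyme for full effect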
PfM18AAP inh-1: PfM18AAP inhibitors, malaria aminopeptidase, primary screen, biochemical, QFRET, recombinant enzyme; H-Glu-NHMec fluorogenic cleavage; inhibition, % at 7.35 µM; actives 1.2% (n = 290,000); AID 1822, 2009;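 active = inhibition above the campaign mean inhibition over all tested compounds plus 3 SD, cut at about 28% in these data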;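 note: 0% = plate median of test compound wells and 100% = 2 mM ZnCl2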
PfGluPho inh: PfG6PD enzyme inhibitors, primary screen, biochemical, fluorescence intensity, uHTS; inhibition, % at 20 µM; PfGluPho enzyme, NADPH resazurin-diaphorase fluorescence; AID 504690, 2011; actives 0.78% (n = 350,000);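 active = inhibition reaching at least a set limit at 20 µM in the primary screen, cut at about 59% in these data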;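 note: 0% = DMSO wells with substrate and 100% = DMSO wells lacking glucose-6-phosphate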
PfM18AAP inh-2: PfM18AAP inhibitors, malaria aminopeptidase, confirmation, biochemical, QFRET, recombinant enzyme, triplicate; shares compounds with PfM18AAP inh-1; H-Glu-NHMec fluorogenic cleavage; inhibition, % at 7.35 µM; actives 28% (n = 2,400);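 active = mean inhibition over replicate wells above the hit cutoff set for the earlier primary screen, cut at about 29% in these data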;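 note: 0% = median of test compound wells and 100% = 2 mM ZnCl2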
CTSL1 confirm: cathepsin L1 inhibitors, retest, confirmation, counter-screen for PFM18AAP inhibitor project, biochemical, QFRET, triplicate; shares compounds with PfM18AAP inh-1; purified cathepsin L1, Z-Leu-Arg-MCA fluorescence; inhibition, % at 5.96 µM; 2,400 tested, under 10 active; AID 2178, 2009;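 active = average inhibition across replicates above the hit cutoff set in the earlier primary screen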;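 note: 0% = median of test compound wells and 100% = Z-Phe-Ala-diazomethylketone 1 µM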
Target sequence (P07711 whole entry, looked up): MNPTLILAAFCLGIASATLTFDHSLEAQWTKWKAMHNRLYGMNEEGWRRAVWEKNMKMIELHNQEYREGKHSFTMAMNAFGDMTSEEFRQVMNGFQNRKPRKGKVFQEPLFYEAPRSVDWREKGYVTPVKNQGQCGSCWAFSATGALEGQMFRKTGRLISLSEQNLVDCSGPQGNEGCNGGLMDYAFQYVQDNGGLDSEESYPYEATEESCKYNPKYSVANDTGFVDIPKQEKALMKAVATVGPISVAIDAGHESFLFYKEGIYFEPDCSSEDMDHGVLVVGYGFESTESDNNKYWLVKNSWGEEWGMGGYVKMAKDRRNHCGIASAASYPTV
Numbers without * were called inactive. Only some compounds are listed: those with a hit (about 2.4% of all), similar ones and a draw of the others.

What do the screens show for `COc1ccc(/C(C)=N/Nc2nc3ccccc3nc2C)cc1`?
CR mimetic SO: 95; APOBEC3A inh: 4; APOBEC3G inh: -3; PfM18AAP inh-1: 56*; PfGluPho inh: 31; PfM18AAP inh-2: -14; CTSL1 confirm: 3

What do the screens show for `Cc1ccc(Cl)cc1NC(=S)Nn1cnnc1`?
CR mimetic SO: 84; APOBEC3A inh: -5; APOBEC3G inh: 12; PfM18AAP inh-1: 77*; PfGluPho inh: 41; PfM18AAP inh-2: 63*; CTSL1 confirm: 0

What do the screens show for `COc1ccc(C)cc1Nc1n[n+](-c2ccccc2)c(-c2ccc(OC)c(OC)c2OC)s1`?
CR mimetic SO: 96; APOBEC3A inh: -6; APOBEC3G inh: -10; PfM18AAP inh-1: -1; PfGluPho inh: 19

How did CSc1nc(N)nc2c1ncn2CC(=O)N[C@H](C)c1cccc2ccccc12 do in these assays?
CR mimetic SO: 100; APOBEC3A inh: -2; APOBEC3G inh: -2; PfGluPho inh: -67

Results for CCN(CC)S(=O)(=O)c1ccc(NC(=O)c2ccc(N3CCCC3=O)cc2)cc1 ?
CR mimetic SO: 92; APOBEC3A inh: 1; APOBEC3G inh: 3; PfGluPho inh: -2

What do the screens show for `C=CCN1C(=O)C(=O)N(CC(=O)NCC(=O)Nc2ccc(F)c(F)c2F)C1=O`?
CR mimetic SO: 108; APOBEC3A inh: 5; APOBEC3G inh: -6; PfGluPho inh: -2

What do the screens show for `Cc1c(Cl)cccc1NC(=O)Nn1cnnc1`?
CR mimetic SO: 96; APOBEC3A inh: -3; APOBEC3G inh: -7; PfM18AAP inh-1: 82*; PfGluPho inh: -1; PfM18AAP inh-2: 65*; CTSL1 confirm: 1

What do the screens show for `O=S1(=O)N=C(Nc2nncs2)c2ccccc21`?
CR mimetic SO: 112; APOBEC3A inh: 0; APOBEC3G inh: -3; PfM18AAP inh-1: 41*; PfGluPho inh: 19; PfM18AAP inh-2: 51*; CTSL1 confirm: 0

What do the screens show for `Cc1ccc(S(=O)(=O)Nc2cc(Cl)c(O)c3ncccc23)cc1`?
CR mimetic SO: 93; APOBEC3A inh: -5; APOBEC3G inh: 4; PfM18AAP inh-1: 39*; PfGluPho inh: 35; PfM18AAP inh-2: 18; CTSL1 confirm: -2

How did COc1cc(/C=C/C(=O)c2cccc([N+](=O)[O-])c2)cc(OC)c1OC do in these assays?
CR mimetic SO: 107; APOBEC3A inh: -3; APOBEC3G inh: -9; PfM18AAP inh-1: 8; PfGluPho inh: -2

Results for CCC(=O)/C=C1/Sc2ccc(OC)cc2N1CC ?
CR mimetic SO: 81; APOBEC3A inh: -1; APOBEC3G inh: 10; PfM18AAP inh-1: 27; PfGluPho inh: 40

How did O=C(NNc1c(Cl)cccc1Cl)c1c(F)cccc1Cl do in these assays?
CR mimetic SO: 107; APOBEC3A inh: 0; APOBEC3G inh: -3; PfM18AAP inh-1: -1; PfGluPho inh: 1

How did Cc1ccc(CN(Cc2ccco2)C(=S)NCC(=O)NCc2cccnc2)cc1 do in these assays?
CR mimetic SO: 94; APOBEC3A inh: 3; APOBEC3G inh: 3; PfM18AAP inh-1: 6; PfGluPho inh: 12

How did CCc1nc2ccccc2c(=O)n1/N=C/c1ccc(Cl)cc1 do in these assays?
CR mimetic SO: 84; APOBEC3A inh: 0; APOBEC3G inh: -3; PfGluPho inh: -3

How did O=C(CN1CCc2cc3c(cc2C1)OCCCO3)Nc1cccc([N+](=O)[O-])c1 do in these assays?
CR mimetic SO: 106; APOBEC3A inh: -4; APOBEC3G inh: -2; PfM18AAP inh-1: 35*; PfGluPho inh: 12; PfM18AAP inh-2: 1; CTSL1 confirm: 0

How did O=C(N/N=C/c1c[nH]c2ccccc12)c1ccc(O)c(O)c1 do in these assays?
CR mimetic SO: 85; APOBEC3A inh: -6; APOBEC3G inh: -10; PfM18AAP inh-1: 70*; PfGluPho inh: -5; PfM18AAP inh-2: 50*; CTSL1 confirm: 2

How did CCOC(=O)NC1(Nc2ccc(C)cc2)Oc2ccccc2O1 do in these assays?
CR mimetic SO: 107; APOBEC3A inh: -3; APOBEC3G inh: -1; PfM18AAP inh-1: 58*; PfGluPho inh: 25; PfM18AAP inh-2: 60*; CTSL1 confirm: -3

Results for N#CCC(=O)N/N=C/c1ccc(OCC(=O)Nc2ccc(F)cc2)cc1 ?
CR mimetic SO: 92; APOBEC3A inh: -2; APOBEC3G inh: -4; PfM18AAP inh-1: 42*; PfGluPho inh: -15; PfM18AAP inh-2: -45; CTSL1 confirm: 4

Results for CCN(CCCNC(=O)C1CCC(=O)N1C1CCCC1)c1cccc(C)c1 (stereo unspecified) ?
CR mimetic SO: 104; APOBEC3A inh: -7; APOBEC3G inh: -6; PfM18AAP inh-1: 54*; PfGluPho inh: -7; PfM18AAP inh-2: -24; CTSL1 confirm: 6

What do the screens show for `COc1cccc(NC(=O)COC(=O)/C=C/c2c(C)nn(-c3ccccc3)c2C)c1`?
CR mimetic SO: 136; APOBEC3A inh: -4; APOBEC3G inh: -5; PfGluPho inh: 3

How did O[C@H]1C[C@H](c2ccc(Cl)cc2)N(Cc2cccs2)C[C@@H]1n1cc(-c2ccc(F)cc2)nn1 do in these assays?
PfGluPho inh: 34

What do the screens show for `Cc1[nH]c(=S)c(C#N)c(-c2ccco2)c1C(=O)N(C)C`?
CR mimetic SO: 103; APOBEC3A inh: 46; APOBEC3G inh: 34; PfM18AAP inh-1: 51*; PfGluPho inh: 56; PfM18AAP inh-2: 29*; CTSL1 confirm: 1

How did Cc1ccc(/C=C/C(=O)Nn2cnnc2)cc1 do in these assays?
CR mimetic SO: 95; APOBEC3A inh: 1; APOBEC3G inh: 9; PfM18AAP inh-1: 41*; PfGluPho inh: 2; PfM18AAP inh-2: 51*; CTSL1 confirm: -6

What do the screens show for `Cc1ccc(C2NC(=O)c3c(sc(C)c3C)N2)c(O)c1` (stereo unspecified)?
CR mimetic SO: 96; APOBEC3A inh: -4; APOBEC3G inh: -4; PfM18AAP inh-1: 35*; PfGluPho inh: 34; PfM18AAP inh-2: -24; CTSL1 confirm: -1

How did CCCCOc1ccccc1/C=N/NC(=O)CC#N do in these assays?
CR mimetic SO: 75; APOBEC3A inh: -1; APOBEC3G inh: -2; PfM18AAP inh-1: 38*; PfGluPho inh: 40; PfM18AAP inh-2: -13; CTSL1 confirm: -6

Results for O=C(NCCCc1ccc(F)cc1)C1CCC(=O)N(CCCN2CCCC2=O)C1 (stereo unspecified) ?
CR mimetic SO: 87; APOBEC3A inh: -8; APOBEC3G inh: -6; PfM18AAP inh-1: 3; PfGluPho inh: -1

How did N#C/C(=C\c1ccc(N2CCOCC2)o1)c1nc2ccccc2[nH]1 do in these assays?
CR mimetic SO: 110; APOBEC3A inh: -27; APOBEC3G inh: -36; PfM18AAP inh-1: 13; PfGluPho inh: 38

Compound activity as filed in PubChem BioAssay.
